This excerpt belongs to a sample that is enriched for hits.
Tgondii IFNg: T. gondii growth inhibition under IFN-gamma; activity change, negative = inhibition, % (concentration not given with the values); 69,000 compounds, 3.8% hits; Toxoplasma gondii growth in IFN-gamma-treated host cells; active compounds read low; in the data active = activity change below about -70%, passing the limit was not always enough;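 note: host cells are HeLa cells infected with Toxoplasma gondii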
A number is an active result; i = inactive.

SMILES	Tgondii IFNg
CCN1CCCc2cc(CN(C3CCCC3)S(=O)(=O)c3ccc4[nH]c(=O)ccc4c3)ccc21	-86
C[C@@H]1CN([C@@H](C)CO)C(=O)CCCn2nncc2CO[C@@H]1CN(C)Cc1cccc(C(F)(F)F)c1	i
O=C(NOCCO)c1cc(CN2OCCCC2=O)c(F)c(F)c1Nc1ccc(I)cc1F	i
Cc1c[nH]c(C(=O)N2CCCC3(CC2)CNC(=O)O3)c1 (stereo not given)	i
CN1CCN([C@H]2CN(C(=O)CCCc3ccccc3)C[C@@H]2O)CC1	i
COc1ccc(NC(=O)Nc2ccc(-c3nc(-c4cc(C)ccc4C)co3)cc2)c(OC)c1	i
Cc1ccc(-c2nc(NC(=O)c3cc(C(C)(C)C)nn3C)sc2C)cc1Cl	-78
CC1c2cccn2CCN1Cc1cn(-c2ccccc2)nc1-c1ccc2c(c1)OCO2 (stereo not given)	i
Cc1cc(C(F)(F)F)n2ncc(C(=O)N3CCCC(N(C)C)CC3)c2n1 (stereo not given)	i
CCOc1ncccc1C(=O)N1CCS(=O)(=O)CC1	i
Cc1cc2c(cc1-c1nccn1-c1ccc3cn[nH]c3c1)OCO2	-81
CC1CCN(c2ncnc3c2cnn3CC(=O)NCc2ccccc2)CC1	-101.4
Cc1oc(-c2cccc(Cl)c2)nc1CSc1nc2c(=O)[nH]cnc2n1-c1ccccc1	-84.2
COCCN1CC(C(=O)O)CN2CCN(Cc3nccs3)CC2C1 (stereo not given)	i
CNCc1ccccc1	i
COc1ccc2cc(CN3CCN(S(=O)(=O)N(C)C)CC3)c(=O)[nH]c2c1	i
CCCNC(=O)c1ccc2ccc(N3CCN(C(=O)N(C)C)CC3)n2c1	i
Cc1cc(C)n(-c2nc(-c3ccccc3)cc(-c3ccccc3)n2)n1	i
COc1ccc(CN2CC3(COC(C(=O)N4CCCC4)C3)c3ccccc32)cc1 (stereo not given)	-79
CCNC(=O)c1ccc(N2CCN(Cc3ccc4c(c3)OCCO4)CC2)nc1	i
COc1ccc(CNC(=O)C2CCCN(Cc3nc(-c4cccc(C)c4)oc3C)C2)cc1 (stereo not given)	-82.6
CC(NC(=O)CN1CCc2ccccc2C1)c1cn2ccsc2n1 (stereo not given)	i
COc1cccc2c1C(=O)c1c(O)c3c(c(O)c1C2=O)C[C@@](O)(C(=O)CO)C[C@@H]3O[C@H]1C[C@H](N)[C@H](O)[C@H](C)O1	-77.8
Cc1oc(-c2ccc(OC(C)C)cc2)nc1CSc1nc2c(=O)[nH]cnc2n1C	i
CCCn1ccnc1CN1CCCC(c2nn(C)c(=O)n2CC)C1 (stereo not given)	i
SMILES	Tgondii IFNg
Cc1nn(-c2ccccc2)c2c1c(=O)n(C)c1ccccc21	i
Cc1ccc2[nH]c(=O)c(-c3nc(-c4ccc(C)c(C)c4)no3)c(O)c2c1	i
CCN1c2ccccc2C(=O)NC12CCN(C(=O)c1cc(C)cc(C)c1)CC2	i
Cc1ccc(C)c(NCc2n[nH]c(=S)n2-c2ccccc2)c1	i
CC(C)Nc1ccnc(C2COCCN2C(=O)CS(C)(=O)=O)n1 (stereo not given)	i
COC(=O)c1scc(C)c1NN1C(=O)c2ccccc2C1=O	i
CCN(CC)CCNC(=O)c1c(C)[nH]c(/C=C2\C(=O)Nc3ccc(F)cc32)c1C	-75
CCn1c(SCC(=O)c2c(C)n(C)c3ccccc23)nc(=O)c2c(C(=O)OC)cc(C3CC3)nc21	i
COc1ccc(-c2nc(C)c(CCNS(=O)(=O)c3c(C)cc(C)cc3C)s2)cc1	i
COc1ccc(N(Cc2nc(-c3ccc(C)cc3)oc2C)S(=O)(=O)c2ccccc2C)cc1	i
Cc1cccnc1CN1CCN(Cc2ccnc3ccccc23)CC1	i
C=C1C2(C(=O)N3CCC(COC)C3)CCC(C2)C1(C)C (stereo not given)	i
Cc1cccc(C(=O)Nc2ccc(-c3nc(Cn4cc(C)cn4)c(C)o3)cc2)c1	-87
CNC(=O)CC1CC2(CCN(C(=O)C(C)C)CC2)Oc2ccccc21 (stereo not given)	i
Cc1cnn(Cc2nc(-c3ccc(NC(=O)c4ccc(F)cc4Cl)cc3)oc2C)c1	i
Cc1oc(-c2cccc(Cl)c2)nc1CN1CCCC(C(=O)NC2CCCCCC2)C1 (stereo not given)	i
COCC1(C(=O)NCc2cc(-c3ccccc3Cl)on2)CCC1	i
Cc1cnn(Cc2nc(-c3ccc(NC(=O)c4c(F)cccc4F)cc3)oc2C)c1	i
Cn1nnc2c1CCN(S(C)(=O)=O)C2COCC1CC1 (stereo not given)	i
CCC1=C[C@@H]2CN(C1)Cc1c([nH]c3ccccc13)[C@@](C(=O)OC)(c1cc3c(cc1OC)N(C)[C@H]1[C@@](O)(C(=O)OC)[C@H](OC(C)=O)[C@]4(CC)C=CCN5CC[C@]31[C@@H]54)C2	-74
CCN1c2cc(C)ccc2-n2cccc2C12CCN(S(=O)(=O)c1ccc(Cl)s1)CC2	i
CCC(Cn1ccnc1)NC1CCN(c2ccccc2F)CC1 (stereo not given)	i
c1ccc(C2CCCN(Cc3cc4n(n3)CCNC4)CC2)cc1 (stereo not given)	i
CC(C)NC(=O)N1CCC2(CC1)c1ncc(-c3ccnn3C)n1CCN2C	-89
CN(C)C(=O)COCC1CC2(CCN(Cc3cnn(C)c3)CC2)CO1 (stereo not given)	i
SMILES	Tgondii IFNg
O=C(c1ccc(Cl)cc1)N1CCC2(CC1)Nc1cc(F)ccc1-n1cccc12	i
CN(C)CC(=O)N1CC2(CCN(c3nccs3)C2)C1	i
COC(=O)C1=C(C)NC(C)=C(C(=O)OCC(C)C)C1c1ccccc1[N+](=O)[O-] (stereo not given)	i
Cc1cnn(Cc2nc(-c3ccc(NC(=O)c4sccc4C)cc3)oc2C)c1	i
COC(=O)C1=C(C)NC(C)=C(C(=O)O[C@H]2CCN(Cc3ccccc3)C2)[C@H]1c1cccc([N+](=O)[O-])c1	i
CN(C)C1CCN(C(=O)c2cc(-c3cnc(-c4cccc(F)c4)nc3)cn2C)CC1	i
Cc1cc(=O)oc2c(CN(C)C)c(O)ccc12	i
COc1ccc(-c2nc(CNS(=O)(=O)c3ccc(C)c(C)c3)c(C)o2)cc1	i
Cc1cccc(C)c1NC(=O)C(=O)NCCc1csc(-c2ccc(F)cc2)n1	-78
CC(C)S(=O)(=O)N1CCN2C(=O)c3ccccc3[C@@H]2C1	i
Cc1cccc(NS(=O)(=O)c2cc3c4c(c2)CCN4C(=O)CC3)c1	i
C=CCNc1ncc(-c2cc(C)no2)c([C@H]2CCCO2)n1	i
CO[C@@H]1CN(C)C(=O)c2cc(NC(=O)C3CC3)ccc2OC[C@H](C)N(Cc2cc(F)ccc2F)C[C@@H]1C	i
CN(C)CCNC(=O)Cn1ncc2c(N3CCN(c4ccccn4)CC3)ncnc21	i
Cc1ccc2nc3nc(NCC4CCCO4)c(C(=O)NCc4ccccc4)cc3c(=O)n2c1 (stereo not given)	i
COC(=O)[C@@H]1C[C@@H](N(C)C)CN1Cc1cccn1-c1ncccn1	i
Cc1ccc(-c2nc3c(s2)CN(C(=O)Nc2cc(C)ccc2C)CC3)cc1	i
O=C(CCc1ccc2c(c1)OCO2)N[C@@H]1c2ccccc2C2(CCNCC2)[C@H]1O	i
CCc1noc(-c2c(O)c3cc(F)ccc3n(C)c2=O)n1	i
CCc1cnc(N2[C@H](C#N)[C@H](c3ccc(C#Cc4ccccc4F)cc3)[C@@H]2CO)s1	i
COc1ccc(C)cc1NC(=O)C(=O)NCCc1csc(-c2ccc(C(F)(F)F)cc2)n1	i
Cc1oc(-c2cc3c(cc2Cl)OCO3)nc1CN1CCCCC1CCn1cccn1 (stereo not given)	i
O=C(Nc1ccc(Cl)cc1)Nc1ccno1	i
Clc1ccc(/C=C2\CCCC3C2=NNC3c2ccc(Cl)cc2)cc1 (stereo not given)	-92

Compound activity (PubChem)
